Compounds without any hit were thinned out: in the full panel of roughly 83,000, 20% have a hit.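 The test compound was applied at a single concentration to cells in 96-well plates for 48 hours, and percent growth was recorded.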 Values without a mark were called inactive. Activity calls are given as the source filed them. Rule for the calls: active = growth percent below 10; inactive = the rest.
Key:
Test in all cases: NCI-60 one-dose screen, 48 h (100 = growth as untreated, 0 = no growth, -100 = all killed)
Conditions in all cases: 10 µM unless noted
SK-MEL-2 melanoma = system: SK-MEL-2 melanoma
EKVX NSCLC = system: EKVX NSCLC
SN12C renal = system: SN12C renal
UO-31 renal = system: UO-31 renal
TK-10 renal = system: TK-10 renal
ACHN renal = system: ACHN renal
CAKI-1 renal = system: CAKI-1 renal
CCRF-CEM leukemia = system: CCRF-CEM leukemia
MOLT-4 leukemia = system: MOLT-4 leukemia
RPMI-8226 leukemia = system: RPMI-8226 leukemia
OVCAR-8 ovarian = system: OVCAR-8 ovarian
OVCAR-5 ovarian = system: OVCAR-5 ovarian
SK-OV-3 ovarian = system: SK-OV-3 ovarian
IGROV1 ovarian = system: IGROV1 ovarian
OVCAR-3 ovarian = system: OVCAR-3 ovarian
HS 578T breast = system: HS 578T breast
NCI/ADR-RES ovarian = system: NCI/ADR-RES ovarian
A498 renal = system: A498 renal
SR leukemia = system: SR leukemia
OVCAR-4 ovarian = system: OVCAR-4 ovarian

| SMILES | growth (SK-MEL-2 melanoma) | growth (EKVX NSCLC) | growth (SN12C renal) | growth (UO-31 renal) | growth (TK-10 renal) | growth (ACHN renal) | growth (CAKI-1 renal) | growth (CCRF-CEM leukemia) | growth (MOLT-4 leukemia) | growth (RPMI-8226 leukemia) | growth (OVCAR-8 ovarian) | growth (OVCAR-5 ovarian) | growth (SK-OV-3 ovarian) [%] | growth (IGROV1 ovarian) | growth (OVCAR-3 ovarian) | growth (HS 578T breast) | growth (NCI/ADR-RES ovarian) | growth (A498 renal) [%] | growth (SR leukemia) | growth (OVCAR-4 ovarian) |
| --- | --- | --- | --- | --- | --- | --- | --- | --- | --- | --- | --- | --- | --- | --- | --- | --- | --- | --- | --- | --- |
| CC(C)(C)Nc1c(-c2c3ccccc3cc3ccccc23)nc2ccccn12 | 77.1% | 70.1% | 82.3% | 49.8% | 76% | 77.8% | 50.1% | 61.7% | 45.5% | 55% | 67.2% | 78.5% | 59.6 | 64.2% | 72.3% | 72% | 82.9% | – | – | – |
| CCOC(=O)c1cnn2c(-c3ccc(Cl)cc3)nc(NCc3ccccc3)nc12 | 91% | 68.7% | 31.2% | 59.9% | 71.3% | 13.7% | – | 66.9% | 64.9% | – | 30.5% | 100% | 112 | 64.8% | 29.9% | 79.5% | 26.3% | 31.5 | 44.5% | 5.61% (active) |
| Cc1nc(Nc2ccc(NC(=S)Nc3ccccc3)cc2)nc2nc(SCc3ccccc3)[nH]c(=O)c12 | 110% | 99.2% | 93.6% | 86% | 199% | 107% | – | 92.3% | – | 67% | 82.4% | 102% | 109 | 65.7% | 112% | 105% | 110% | 102 | 61.8% | 106% |
| COc1ccc(-c2cc(-c3ccc(Nc4nc(Nc5ccccc5)nc(Nc5ccc(Cl)cc5)n4)cc3)nc(N)c2C#N)cc1 | -33% (active) | 18.7% | 25.7% | -71.5% (active) | -86.6% (active) | -82.2% (active) | -20.4% (active) | 3.41% (active) | 2.08% (active) | -29.6% (active) | 31.9% | -38.7% (active) | 86.8 | -18.4% (active) | -96.1% (active) | – | 2.12% (active) | – | – | 4.19% (active) |
| N#Cc1cnn2c(-c3ccc(Cl)cc3)nc(NC3CC3)nc12 | 99.8% | 75.9% | 98.9% | 69.2% | 94.2% | 96.8% | – | 95.7% | 80.1% | – | 102% | 93.9% | 107 | 89.4% | 101% | 101% | 98.8% | 84.5 | 86.1% | 87.2% |
| O=c1[nH]c(=O)n(C2CC(O)C(CO)O2)cc1CO (centres undefined) | 53.5% | 98.8% | 76.2% | 102% | 90.5% | 101% | 86.3% | 79.8% | 87.7% | 98.9% | 99.9% | 29.7% | 107 | 124% | 113% | – | 4.34% (active) | – | – | 107% |
| CC1=CC(=O)C(C(C)C)=CC1=Nc1cc(Br)c(O)c(Br)c1 | 23.5% | 44.1% | 36.3% | 48.4% | 93.2% | 57.8% | 51.3% | -1.08% (active) | 23.8% | -8.71% (active) | 31.1% | 29.4% | 19.6 | 22.9% | -9.25% (active) | – | -22.9% (active) | – | – | 37.2% |
| Cl.Fc1c[c-]c(-c2ccccn2)c(F)c1.[Pt].c1ccc([PH+](C[PH+](c2ccccc2)c2ccccc2)c2ccccc2)cc1 | -74.6% (active) | -84.4% (active) | -70.3% (active) | -93.2% (active) | -81.4% (active) | -97.8% (active) | -91% (active) | – | -38.9% (active) | – | -19.6% (active) | -81.8% (active) | – | -75.9% (active) | -93.8% (active) | -25.2% (active) | -38.8% (active) | – | -25.4% (active) | -93.4% (active) |
| Clc1ccc(-c2cn(-c3ccccc3)c(-c3ccccc3)n2)cc1 | 110% | 84.5% | 95.9% | 67.8% | 92.4% | 94.6% | – | -3.48% (active) | 7.71% (active) | -54.6% (active) | 90.7% | 90% | – | 48% | 80% | 102% | 93.4% | 88.4 | -19.6% (active) | 88.1% |
| COC1(CC[C@@H](C)COC2OC(CO)C(O)C(O)C2O)O[C@H]2C[C@H]3[C@@H]4CC=C5C[C@@H](OC6OC(CO)C(OC7OC(C)C(O)C(O)C7O)C(O)C6OC6OC(C)C(O)C(O)C6O)CC[C@]5(C)[C@H]4CC[C@]3(C)[C@H]2[C@@H]1C (some centres undefined) | -71% (active) | 4.85% (active) | -64.7% (active) | -65.4% (active) | -60.4% (active) | -87.4% (active) | -76.5% (active) | -95.2% (active) | – | -56.3% (active) | -64.6% (active) | -86.6% (active) | – | -78.6% (active) | -73.6% (active) | – | -75.6% (active) | – | – | -64.7% (active) |
| COc1ccc(C2=NC(=O)NC2c2ccc(OC)cc2)cc1 (centres undefined) | 59.9% | 75.9% | 71% | 61% | 87.6% | 83.2% | 50.6% | 68.3% | 65.8% | 57.4% | 97.6% | 77.8% | 66.4 | 77.8% | 69% | – | 1.85% (active) | – | – | 74.8% |
| COc1cc(/C=C/C(=O)c2ccc(Nc3nc(Nc4ccccc4)nc(Nc4ccc(Cl)cc4)n3)cc2)cc(OC)c1OC | 82% | 52.8% | 69% | 50.6% | 74.7% | 66.1% | 66.4% | 18.5% | 25.5% | -4.87% (active) | 41.1% | 55.1% | 79.5 | 54.8% | 48% | – | 21.8% | – | – | 61% |
| Cc1ccc2c(n1)C(=O)C(Oc1ccc(F)cc1)=CC2=O | 110% | 103% | 100% | 93.9% | 101% | 9.92% (active) | 99.1% | 40.2% | – | 43.4% | 87% | 111% | – | 109% | 73.2% | 105% | 97.1% | – | 64.6% | 96.6% |
| CC(=[N-])N1CCC[C@@H](Nc2c3ccccc3nc3ccccc23)C1.[Cl][Pt].[NH-]CCC[NH-] | 52.4% | 52.3% | 5.71% (active) | 27.4% | 1.35% (active) | -22.2% (active) | 15.5% | 35.4% | – | 30.1% | 39.1% | 39% | – | 17.2% | 3.95% (active) | 51.7% | 85% | – | 17.1% | 20.4% |
| CCOC(=O)N1CCc2c(sc3c2C(=O)N[C@H](c2ccc(OC)cc2)N3)C1 | 96.5% | 101% | 85.4% | 87.6% | 109% | 103% | – | 95.9% | 99.7% | – | 89.2% | 108% | – | 107% | 102% | 98.7% | 102% | 96.4 | 87.7% | 102% |
| Cc1cc(=O)c2cc3nc(-c4cccnc4)oc3c(Br)c2o1 | 131% | 98.9% | 110% | 106% | 153% | 110% | – | 94.1% | 89.7% | 90% | 99.9% | 90.1% | 195 | – | 123% | 116% | 83.9% | 103 | 70.7% | 101% |
